Coupling enz: inhibits coupling enzyme system, counter-screen for aldolase hits; coupling enzyme system counterscreen, AmpLite Red fluorescence; activity change, negative = inhibition, % at 58.2 µM, hits read low; 0.67% of 290,000 active; AID 2472; in the data active = activity change below about -30%
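Compounds tested against the coupling enzymes alone at 57.5 uM final; readout was AmpLite Red fluorescence (525/598 nm) after 20 min at RT.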
TSHR antag: blocks TSH signaling through the human TSH receptor; P16473; TSHR-expressing cells, TSH-stimulated cAMP HTRF, 2 h; stronger effect = lower value; activity change, negative = inhibition, % at 11.5 µM; 0.2% of 330,000 active; AID 504810;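 active = activity change below a set negative limit, meaning inhibition stronger than a set level, cut at about -70% in these data; inconclusive = activity change between two set negative limits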
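Cell-based HTRF cAMP assay; TSHR cells + compound, TSH EC80 (4nM final), 2 h, 37 deg C. Lysis with anti-cAMP cryptate and cAMP-d2, 30 min RT, read 665/620 nm.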
RORgamma inh: blocks mouse ROR gamma transcriptional activity; P51450; Drosophila S2 Gal4-RORgamma UAS-luciferase reporter, 20 h; Potency, µM (titrated, usually from 53.6 µM), inactives show at the top dose activity change, negative = inhibition, hits mostly inhibitors; 5.4% of 310,000 active; AID 2551; note: potency is the fitted concentration of half-maximal effect; nearly all actives have a fitted effect of over 60% in size
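Stable Schneider cell line, Gal4 DNA-binding domain fused to ROR gamma, UAS-luciferase. Cmpd 1 hr RT → CuSO4 700 uM final → 20 hr RT → luciferase reagent 10 min → luminescence.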
VP16 counter: inhibits Gal4-VP16 luciferase reporter, ROR gamma counter-screen; Drosophila S2 Gal4-VP16 UAS-luciferase, luminescence, 20 h; Potency, µM (series often up to 53.6 µM), for the others: top-dose activity, negative = inhibition, hits mostly inhibitors; 3.5% of 310,000 active;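 note: Gal4-VP16 expression switched on by copper sulfate through the metallothionein promoter; potency is the fitted concentration of half-maximal effect; nearly all actives have a fitted effect of over 50% in size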
ELG1 DNA repair: inhibitors of ELG1-dependent DNA repair in HEK293T cells; HEK293T ELG1-luciferase reporter, luminescence, 16 h; DNA damage induced by 5-fluorouridine; Potency, µM (series often up to 46.1 µM), without a hit: at the top dose activity change, negative = inhibition, actives largely listed as inhibitors; 2.3% of 330,000 active; note: potency is the fitted concentration of half-maximal effect; nearly all actives have a fitted effect of over 55% in size
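In this reporter screen, reduction of luminescence relative to DMSO vehicle indicated activity. Compounds and 5-fluorouridine were added together to 2,000 cells per well, incubated for 16 hr at 37 °C, then developed with ONE-Glo.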
ELG1 FLuc counter: luciferase inhibition in cell-free luciferin readout for ELG1 hits. shares compounds with ELG1 DNA repair. Potency, µM (highest dose often 46.1 µM), inactives show at the top dose activity change, negative = inhibition, most hits filed as inhibitors. cell-free firefly luciferase luminescence counter-screen, ViewLux. 3% of 350 active; note: potency is the fitted concentration of half-maximal effect
ELG1 Luc conf: human ELG1 repair inhibition, luciferase-tagged ELG1 confirmation | 68% of 670 active | HEK293T ELG1-luciferase levels, luminescence; cells co-treated with 5-fluorouridine | shares compounds with ELG1 DNA repair | Potency, µM (top dose mostly 46.1 µM), without a hit: top-dose activity change, negative = inhibition, actives largely listed as inhibitors | AID 624248; note: potency is the fitted concentration of half-maximal effect; nearly all actives have a fitted effect of over 55% in size
Target sequence (Q96QE3 whole entry, looked up): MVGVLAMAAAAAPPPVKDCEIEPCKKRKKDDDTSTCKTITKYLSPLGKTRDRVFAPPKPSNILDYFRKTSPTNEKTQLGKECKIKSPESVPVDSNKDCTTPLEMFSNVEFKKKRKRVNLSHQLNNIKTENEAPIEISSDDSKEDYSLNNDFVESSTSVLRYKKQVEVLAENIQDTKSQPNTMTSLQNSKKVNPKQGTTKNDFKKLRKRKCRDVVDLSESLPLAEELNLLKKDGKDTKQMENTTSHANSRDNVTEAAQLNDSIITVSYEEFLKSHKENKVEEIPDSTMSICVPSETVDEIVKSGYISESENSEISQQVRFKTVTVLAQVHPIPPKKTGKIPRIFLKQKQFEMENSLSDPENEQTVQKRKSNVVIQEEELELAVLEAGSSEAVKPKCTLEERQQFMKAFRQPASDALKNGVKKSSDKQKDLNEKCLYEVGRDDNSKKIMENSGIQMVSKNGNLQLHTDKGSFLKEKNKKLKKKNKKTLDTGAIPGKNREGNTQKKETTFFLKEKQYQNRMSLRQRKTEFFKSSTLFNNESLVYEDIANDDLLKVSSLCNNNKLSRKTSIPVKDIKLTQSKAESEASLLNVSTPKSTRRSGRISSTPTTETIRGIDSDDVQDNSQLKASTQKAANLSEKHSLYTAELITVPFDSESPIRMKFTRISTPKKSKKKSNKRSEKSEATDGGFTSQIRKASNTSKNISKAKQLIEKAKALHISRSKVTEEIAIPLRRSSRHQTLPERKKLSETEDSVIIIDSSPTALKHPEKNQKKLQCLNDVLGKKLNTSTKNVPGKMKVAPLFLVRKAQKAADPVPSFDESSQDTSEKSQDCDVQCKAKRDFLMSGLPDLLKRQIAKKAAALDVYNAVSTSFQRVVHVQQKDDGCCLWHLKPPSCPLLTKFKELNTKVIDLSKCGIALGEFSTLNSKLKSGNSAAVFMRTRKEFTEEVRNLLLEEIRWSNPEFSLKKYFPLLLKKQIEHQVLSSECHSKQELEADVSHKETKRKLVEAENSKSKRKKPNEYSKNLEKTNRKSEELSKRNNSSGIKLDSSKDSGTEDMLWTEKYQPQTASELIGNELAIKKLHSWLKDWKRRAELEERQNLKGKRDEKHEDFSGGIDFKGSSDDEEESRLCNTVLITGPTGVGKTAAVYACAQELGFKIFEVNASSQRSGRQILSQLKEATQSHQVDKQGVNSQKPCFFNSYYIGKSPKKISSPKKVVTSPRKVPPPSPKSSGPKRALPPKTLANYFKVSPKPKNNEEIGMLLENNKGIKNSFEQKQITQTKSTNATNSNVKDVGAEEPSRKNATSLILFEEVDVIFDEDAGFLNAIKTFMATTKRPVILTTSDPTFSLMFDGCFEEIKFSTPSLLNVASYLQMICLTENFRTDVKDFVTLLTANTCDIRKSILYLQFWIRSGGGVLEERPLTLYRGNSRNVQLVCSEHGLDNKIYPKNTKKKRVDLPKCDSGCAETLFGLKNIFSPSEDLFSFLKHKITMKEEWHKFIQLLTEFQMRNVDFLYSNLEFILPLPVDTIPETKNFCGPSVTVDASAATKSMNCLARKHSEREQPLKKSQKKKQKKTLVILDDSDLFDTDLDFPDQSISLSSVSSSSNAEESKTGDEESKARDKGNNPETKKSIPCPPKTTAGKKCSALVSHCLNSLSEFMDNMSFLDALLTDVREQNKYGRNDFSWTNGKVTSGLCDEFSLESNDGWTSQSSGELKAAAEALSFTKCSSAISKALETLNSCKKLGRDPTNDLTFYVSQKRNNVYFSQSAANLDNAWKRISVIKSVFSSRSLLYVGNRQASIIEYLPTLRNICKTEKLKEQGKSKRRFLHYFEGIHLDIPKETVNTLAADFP
ELG1-Luc MMS: inhibits ELG1-dependent repair under MMS stimulation in HEK293T cells; shares compounds with ELG1 DNA repair; HEK293T luciferase-tagged ELG1 level, MMS stimulated; Potency, µM (series often up to 46.1 µM), inactives show at the highest dose activity change, negative = inhibition, usual class: inhibitors; 53% of 670 active; AID 624249; note: potency is the fitted concentration of half-maximal effect; nearly all actives have a fitted effect of over 60% in size
ELG1 5-FU: confirmation of ELG1 repair inhibitors: viability with 5FU; shares compounds with ELG1 DNA repair; cell viability with 5-FU, ELG1-dependent repair; Potency, µM (highest dose often 46.1 µM), inactives show at the top dose activity change, negative = viability loss, most hits filed as cytotoxic; 670 tested, under 10 active; AID 624250;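 note: ELG1-luc HEK293T cells cotreated with 5-fluorouridine at 10 µM final; potency is the fitted concentration of half-maximal effect; viability measured 16 h after compound addition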
ELG1 MMS viab: confirmation of ELG1 repair inhibitors: viability with MMS; shares compounds with ELG1 DNA repair; Cell viability with MMS, ELG1-dependent DNA repair; Potency, µM (doses to about 46.1 µM), inactives show top-dose activity change, negative = viability loss, usual class: cytotoxic; 33% of 670 active; AID 624251;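 note: ELG1-luc HEK293T cells co-treated with 10 µM MMS; potency is the fitted concentration of half-maximal effect; viability read 16 h after compound addition; nearly all actives have a fitted effect of over 60% in size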
ELG1 unstim viab: affects unstimulated cell viability, ELG1 hit counter-screen | shares compounds with ELG1 DNA repair | cell viability counter-screen, unstimulated, luminescence | Potency, µM (doses to about 45.9 µM), without a hit: at the top dose activity change, negative = loss of viability, actives largely listed as cytotoxic | 8% of 900 active | AID 624252;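 note: potency is the fitted concentration of half-maximal effect; compound exposure lasted 16 hours before reading; nearly all actives have a fitted effect of over 55% in size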
FLuc enzyme: counter-screen for ELG1 repair inhibitors: firefly luciferase inhibition | shares compounds with ELG1 DNA repair | Potency, µM (highest dose often 57.5 µM), for inactives: at the highest dose activity, negative = inhibition, most hits filed as inhibitors | purified firefly luciferase, luminescence counter-screen | 10% of 350 active; note: potency is the fitted concentration of half-maximal effect
Starred values were filed as active, the others as inactive; ? = inconclusive; / = no result shown; [ ] = remark or other dose. Compounds with a hit are over-represented: about 8% of the library has one in this group of screens. Unless noted, calls come from the whole dose curve; as a rule, active = well fitted curve in the direction sought with a large enough effect; inconclusive = small, poorly fitted or top-dose-only effect, or another doubt; inactive = no such curve, though single readings can be large; an effect the other way counts as inactive or inconclusive. % is set by controls: 0 for no effect and ±100 for the full control effect.

SMILES	Coupling enz	TSHR antag	RORgamma inh	VP16 counter	ELG1 DNA repair	ELG1 Luc conf	ELG1-Luc MMS	ELG1 5-FU	ELG1 MMS viab	ELG1 unstim viab	others
CC(C)c1ccc(OCC(=O)Nc2ccc3oc(=O)ccc3c2)cc1	0.0	-1.5	18.7%	-4.9%	11.2%	/	/	/	/	/
Cc1nn(-c2ccccc2)c(Cl)c1C(=O)OCC(=O)N(C)c1c(N)n(Cc2ccccc2)c(=O)[nH]c1=O	/	19.1	/	/	1.3%	/	/	/	/	/
COc1ccc(S(=O)(=O)N(CC(=O)NCc2ccncc2)c2cc(C)cc(C)c2)cc1OC	-0.4	-7.1	-17.9%	-3.3%	0.5%	/	/	/	/	/
O=C(Nc1ccc(Cl)cc1)c1nc[nH]c1C(=O)NCCCCNC(=O)c1[nH]cnc1C(=O)Nc1ccc(Cl)cc1	/	-6.1	/	/	2.91µM*	2.5µM*	11.2µM*	-3.8%	25µM*	?
CC(=O)N[C@@H](CC(=O)O)C(=O)N[C@@H](CCC(=O)O)C(=O)O	1.2	/	28.0%	9.0%	/	/	/	/	/	/
CSc1nc(=S)n(-c2ccc([N+](=O)[O-])cc2)c(C)c1C(C)=O	-2.0	30.4	11.8%	-11.5%	0.0%	/	/	/	/	/
Cc1nnc(NC(=O)c2ccccc2-c2ccccc2C(=O)O)s1	-0.1	8.9	14.6%	-1.8%	?	/	/	/	/	/
CCn1c(Cc2ccccc2)n[nH]c1=S	1.2	3.3	?	-25.0%	14.3%	/	/	/	/	/
CN(C)c1ccc(C=Nc2cncc3ccccc23)cc1	/	/	/	/	/	/	/	/	/	-4.8%	ELG1 FLuc counter=49.6%;FLuc enzyme=0.291µM*
CCCCCCCCCCCC(=O)OCC(O)C1OCC(O)C1O (stereo unspecified)	/	/	13.0%	1.2%	/	/	/	/	/	/
CC[C@H](C)[C@H](NC(=O)CNC(=O)[C@H](CCCNC(=N)N)NC(=O)[C@H](CO)NC(=O)[C@H](C)NC(=O)[C@H](Cc1ccc(O)cc1)NC(=O)[C@H](Cc1c[nH]c2ccccc12)NC(=O)[C@H](C)NC(=O)[C@@H]1CCCN1C(=O)[C@H](CC(N)=O)NC(=O)[C@@H](NC(=O)[C@H](CC(=O)O)NC(=O)[C@@H]1CCCN1C(=O)[C@@H](N)[C@@H](C)O)[C@@H](C)CC)C(=O)N[C@@H](CCCNC(=N)N)C(=O)N1CCC[C@H]1C(=O)N[C@H](C(=O)NCC(=O)N[C@@H](CCCNC(=N)N)C(=O)N[C@@H](Cc1ccccc1)C(N)=O)C(C)C	6.7	/	12.3%	5.4%	/	/	/	/	/	/
COc1ccc2c(c1)c(CC(=O)Nc1cccc(S(N)(=O)=O)c1)c(C)n2C(=O)c1ccc(Cl)cc1	1.5	-3.3	25.9%	-13.0%	18.3µM*	14.1µM*	17.7µM*	?	?	?	ELG1 FLuc counter=-5.1%;FLuc enzyme=4.0%
COc1ccc(C2=NN(C(=O)COc3ncnc4ccccc34)C(c3ccco3)C2)cc1 (stereo unspecified)	3.0	11.0	30.9%	-2.1%	4.11µM*	?	-2.1%	?	9.0%	7.8%
O=C(NCc1cccs1)c1cc(-c2ccccc2)on1	-0.3	-4.3	-36.5%	5.5%	?	/	/	/	/	-13.6%	ELG1 FLuc counter=76.6%;FLuc enzyme=?
Cc1cccc(Cn2cnc3ccccc32)c1	2.0	-0.9	?	-22.7%	?	/	/	/	/	/
O=C(CCN1C(=O)c2ccccc2C1=O)Nc1ccc(-c2nc3ccccc3o2)cc1	-0.4	1.9	12.7%	2.3%[0.365 µM]	?	/	/	/	/	?	ELG1 FLuc counter=152.0%;FLuc enzyme=?
Cn1c2c(c3ccccc31)CCN1CCC[C@]21c1ccccc1	0.4	-14.0	5.8%	9.2%	-11.8%	/	/	/	/	/
O=C(Nc1ccc(Br)cc1)c1ccc(F)c(S(=O)(=O)N2CCN(c3ccccn3)CC2)c1	2.0	-33.8	27.1%	?	2.91µM*	31.5µM*	?	-10.6%	?	?	ELG1 FLuc counter=-8.1%;FLuc enzyme=-14.8%
COCCNC(=O)[C@H](C)/C=C(\c1cccnc1)C(NC(=O)OCc1ccccc1)c1ccc(C(=O)OC)cc1 (stereo partly specified)	5.0	/	25.5%	-2.7%	/	/	/	/	/	/
O=C(O)C1C2CCC(O2)C1C(=O)Nc1ccc(OC(F)F)cc1 (stereo unspecified)	1.6	5.6	-12.0%	-0.5%	2.3%	/	/	/	/	/
Cc1ccc(S(=O)(=O)CC(CN2CCOCC2)N2CCOCC2)cc1 (stereo unspecified)	0.8	-5.7	-0.5%	6.0%	4.4%	/	/	/	/	/
NS(=O)(=O)c1ccc(CNC(=O)c2ccc3c(c2)OCO3)cc1	/	-4.6	/	/	0.0%	/	/	/	/	/
CCOC(=O)c1c(NC(=O)Cn2cc([N+](=O)[O-])cn2)sc2c1CCC2	2.3	17.5	-1.5%	-3.6%	1.84µM*	-9.1%	17.7µM*	4.8%	7.91µM*	?
O=c1cc(C(F)(F)F)nc(SC/C=C/c2ccccc2)[nH]1	2.3	?	4.5%	6.1%	9.4%	/	/	/	/	/
Cc1ccc([N+](=O)[O-])cc1Nc1nc(N2CCOCC2)nc(N2CCOCC2)n1	0.2	2.1	-3.3%	-22.8%	16.4µM*	8.89µM*	?	?	?	?	ELG1 FLuc counter=62.4%;FLuc enzyme=-6.4%
SMILES	Coupling enz	TSHR antag	RORgamma inh	VP16 counter	ELG1 DNA repair	ELG1 Luc conf	ELG1-Luc MMS	ELG1 5-FU	ELG1 MMS viab	ELG1 unstim viab	others
O=C1c2ccccc2NC(c2cccc([N+](=O)[O-])c2)N1O (stereo unspecified)	-0.5	12.8	?	-0.8%	?	/	/	/	/	/
Cc1cnc(C(=O)OCC(=O)Nc2ccc(Br)cc2F)cn1	/	6.1	/	/	23.5%	/	/	/	/	/
Cn1c(=O)c2c(nc(NC(Cc3ccccc3)C(=O)O)n2Cc2ccccc2)n(C)c1=O (stereo unspecified)	2.4	-5.8	-2.2%	-22.8%	-21.8%	?	-11.6%	8.1%	-4.1%	-4.4%	ELG1 FLuc counter=0.1%;FLuc enzyme=-2.6%
COc1ccccc1CCNC(=O)C(=O)NCC1CCCN1S(=O)(=O)c1ccccc1 (stereo unspecified)	/	-21.0	/	/	4.11µM*	14.1µM*	15.8µM*	-3.4%	?	22.3µM*
CSc1sc(-c2ccnc(SCCS(C)(=O)=O)n2)c(-c2ccccc2)c1C#N	0.3	-4.2	11.9%	-25.6%	4.61µM*	3.15µM*	0.56µM*	0.9%	0.628µM*	?
CC1CC(C)(C)NC(=S)N1CCC(=O)NCc1ccc(Cl)cc1 (stereo unspecified)	1.8	10.5	?	-1.6%	?	/	/	/	/	/
